Experimental data reported in PubChem BioAssay (NCATS).
Several values for one entry are separate records, joined by “and”; a condition that tells them apart may be missing. Identical values can stand only once. Results filed as inconclusive are left out. Entries that show only a call come without a potency. A number with no mark means an inactive call. Activity calls are given as the source filed them. Unless noted, the call rests on the fitted dose curve; in most records, active means well fitted curve in the direction sought with a large enough effect; inconclusive means small, poorly fitted or top-dose-only effect, or another doubt; inactive means no such curve, though single readings can be large; an effect the other way counts as inactive or inconclusive.

Biological target: Cytochrome P450 2D6 (Homo sapiens) (UniProt P10635)
Sequence (P10635 whole entry, looked up): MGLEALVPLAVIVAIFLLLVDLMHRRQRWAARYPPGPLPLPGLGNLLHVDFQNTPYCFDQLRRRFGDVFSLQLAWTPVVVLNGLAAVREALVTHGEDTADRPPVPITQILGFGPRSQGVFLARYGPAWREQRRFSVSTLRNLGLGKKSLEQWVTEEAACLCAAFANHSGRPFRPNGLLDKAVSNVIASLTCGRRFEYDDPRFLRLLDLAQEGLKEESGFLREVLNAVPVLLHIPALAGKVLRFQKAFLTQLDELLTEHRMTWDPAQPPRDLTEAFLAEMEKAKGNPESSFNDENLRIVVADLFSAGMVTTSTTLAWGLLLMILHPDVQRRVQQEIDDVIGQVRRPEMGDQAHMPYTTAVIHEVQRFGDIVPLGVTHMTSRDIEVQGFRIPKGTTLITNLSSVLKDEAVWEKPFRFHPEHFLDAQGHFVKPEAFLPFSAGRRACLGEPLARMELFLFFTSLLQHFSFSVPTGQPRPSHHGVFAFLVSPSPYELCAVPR
Assay: Cytochrome P450 family 2 subfamily D member 6 (CYP2D6) small molecule antagonists: luciferase biochemical (cell-free) qHTS assay (AID 1645840; active means well fitted curve in the direction sought with a large enough effect in the repeat runs; an effect the other way counts as inactive or inconclusive; further: nearly all actives have a fitted effect of over 55% in size)
Details: P450-Glo CYP2D6 enzyme, luciferin luminescence, 1 h; series mostly up to 57.4 µM
Method in brief: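 P450-Glo luminescent screen: recombinant CYP2D6 enzyme–proluciferin substrate mix preincubated with compound 10 min at room temperature, then NADPH regeneration added for 1 h at room temperature. Detection reagent added for 20 min; luciferin light read as relative luminescence units.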
Potency means the concentration at half of the fitted maximal effect.

| Compound | Potency |
| --- | --- |
| Cc1ccccc1NC(=O)Nc1ccc(CC(=O)N(C)[C@@H](CC(C)C)C(=O)NCC[C@H](NC(=O)[C@@H]2CCCN2S(=O)(=O)c2cc(Cl)cc(Cl)c2)C(=O)O)cc1 | inactive |
| CCO[C@@H]1OC(=O)C[C@@H]1NC(=O)[C@@H]1CCCN1C(=O)[C@@H](NC(=O)c1ccc(N)c(Cl)c1)C(C)(C)C | inactive |
| C[C@@H]1COCCN1c1cc(C2(S(C)(=O)=O)CC2)nc(-c2cccc3[nH]ccc23)n1 | inactive |
| N#Cc1cc(F)cc(-c2nc(-c3ccccn3)no2)c1 | 10.7 µM (active) |
| Cc1cnc(NC(=O)Nc2cc(Br)c(C)cc2OCC2CNCCO2)cn1 (stereo not drawn) | 12 µM (active) |
| O=C(c1cn(Cc2cncn2Cc2ccc(Br)cc2)cc1-c1cccc2ccccc12)N1CCOCC1 | 10.7 µM (active) |
| CC(=O)NC1=NN(C(C)=O)C(C)(c2ccccc2)S1 (stereo not drawn) | inactive |
| O=C(O)Cc1ccc2oc(-c3ccc(NC(=O)/C=C/c4ccc(Br)cc4)c(F)c3)nc2c1 | inactive |
| Cc1cc(OCc2nnc(SC3CCCC3)n2-c2cccnc2)ccc1-c1ccc(S(C)(=O)=O)cc1 | inactive |
| CCOCc1cc(OC)c(-c2ccc(C[C@H](NC(=O)c3c(F)cccc3F)C(=O)O)cc2)c(OC)c1 | inactive |
| CNCc1ccc(-c2cc(-c3nc(-c4ccc(S(=O)(=O)C(C)C)cc4)cnc3N)on2)cc1 | inactive |
| COc1cc2ncnc(Nc3cccc(O)c3)c2cc1OC | inactive |
| CCOc1cc(N2CCC(O)CC2)ccc1Nc1ncc2c(n1)N(C1CCCC1)CCC(=O)N2C | inactive |
| NCc1ccc(Nc2ncc(F)c(Nc3ccccc3)n2)cc1 | 15.1 µM (active) |
| CC(C)(C)OC(=O)N1CCC(OCc2nc(-c3ccncc3)no2)CC1 | inactive |
| Nc1nccn2c(C3CCC(C(=O)O)CC3)nc(-c3cc4cccc(Cl)c4[nH]3)c12 (stereo not drawn) | inactive |
| CCN1CCN(Cc2ccc(NC(=O)c3ccc(C)c(NC(=O)c4cncc(-c5cccs5)c4)c3)cc2C(F)(F)F)CC1 | 3.38 µM (active) |
| c1ccc(N2CCN(CCc3nn[nH]n3)CC2)cc1 | inactive |
| CC(NC(=O)C(O)C(C)C)C(=O)NC1C(=O)N(C)CCc2ccccc21 (stereo not drawn) | inactive |
| Cc1cc(OCc2nc(-c3ccccc3Cl)cs2)ccc1OCC(=O)O | inactive |

| Compound | Potency |
| --- | --- |
| C=CC(=O)Nc1cccc(Nc2nc(Nc3ccc(N4CCN(C(C)=O)CC4)cc3OC)ncc2C(F)(F)F)c1 | inactive |
| c1ccc(-c2csc(N3CCOCC3)n2)cc1 | inactive |
| CCCCOC(=O)NC(=O)C1c2ccccc2Oc2ccccc21 | inactive |
| C[C@@H]1CN(Cc2ncccn2)C[C@H]1c1nc2c(cnn2C2CCOCC2)c(=O)[nH]1 | inactive |
| Cc1ccc(S(=O)(=O)Cc2nc(-c3ccc(C(=O)NCc4cccnc4)cc3)oc2C)cc1 | inactive |
| CC(=O)SCC(=O)c1ccc(NS(=O)(=O)c2ccc(OCCCN(C)C)cc2)nc1 | inactive |
| CC(C)C(CO)Nc1nc(Nc2ccc(C(=O)O)c(Cl)c2)c2ncn(C(C)C)c2n1 (stereo not drawn) | inactive |
| COc1ccc(-c2cnc(-c3cccc4c3-c3ccccc3C4=O)o2)cc1 | inactive |
| O=C(CN1C(=O)C2(CCCC2)NCC1c1cc(F)cc(F)c1)Nc1ccc2c(c1)CC1(C2)C(=O)Nc2ncccc21 (stereo not drawn) | inactive |
| Cc1ccc(NC(=O)Nc2cc(C(F)(F)F)ccc2F)cc1Nc1ccc2c(c1)NC(=O)/C2=C\c1ccc[nH]1 | inactive |
| O=C(O)c1cc(-c2c(-c3ccccc3)nn3ccccc23)n[nH]c1=O | inactive |
| COC(=O)CC1CC(c2ccc(O)cc2)=NO1 (stereo not drawn) | inactive |
| Cn1nnc(-c2ccc(-c3ccc(N4C[C@H](CO)OC4=O)cc3F)cn2)n1 | inactive |
| Cc1cc(C(=O)N2Cc3cnn(C)c3Nc3ccccc32)ccc1CNC(=O)N1CCC[C@H]1C(=S)N1CCCN(C)CC1 | inactive |
| O=C1CC2(CCCC2)[C@H](O)C(=O)N1CCCCN1CCN(c2ncccn2)CC1 | 12 µM (active) |
| CCOCCn1nc(CC)c2nc(N3CCC(C(=O)O)CC3)nc(Nc3cc(C)ccn3)c21 | inactive |
| Cc1cccc(S(=O)(=O)N2CCC[C@@H]2CCN2CCC(C)CC2)c1 | 2.39 µM (active) |
| COc1ncc2cc(C(=O)Nc3cc(C(=O)NCc4cccc(Cl)c4)ccc3Cl)c(=O)[nH]c2n1 | inactive |
| CN(C)C(=O)NC1CCC(CCN2CCN(c3cccc(Cl)c3Cl)CC2)CC1 (stereo not drawn) | 12 µM (active) |

Tested on: not listed separately
Assay: Primary qHTS for inhibitors of nuclear receptor binding SET domain protein 2 (NSD2) in an isogenic RCH-ACV NSD2 p.E1099K mutant (9B) (AID 1645876); further: nearly all actives have a fitted effect of over 70% in size
Details: RCH-ACV (leukaemia line) NSD2 E1099K (9B) viability, CellTiter-Glo, 72 h; series mostly up to 44.9 µM

| Compound | Potency | activity change, negative = viability loss |
| --- | --- | --- |
| Cc1ccccc1NC(=O)Nc1ccc(CC(=O)N(C)[C@@H](CC(C)C)C(=O)NCC[C@H](NC(=O)[C@@H]2CCCN2S(=O)(=O)c2cc(Cl)cc(Cl)c2)C(=O)O)cc1 | inactive |  |
| CCO[C@@H]1OC(=O)C[C@@H]1NC(=O)[C@@H]1CCCN1C(=O)[C@@H](NC(=O)c1ccc(N)c(Cl)c1)C(C)(C)C | inactive |  |
| C[C@@H]1COCCN1c1cc(C2(S(C)(=O)=O)CC2)nc(-c2cccc3[nH]ccc23)n1 | 0.515 µM (active) |  |
| N#Cc1cc(F)cc(-c2nc(-c3ccccn3)no2)c1 | inactive |  |
| Cc1cnc(NC(=O)Nc2cc(Br)c(C)cc2OCC2CNCCO2)cn1 (stereo not drawn) | 0.649 µM (active) |  |
| O=C(c1cn(Cc2cncn2Cc2ccc(Br)cc2)cc1-c1cccc2ccccc12)N1CCOCC1 | 1.83 µM (active) |  |
| CC(=O)NC1=NN(C(C)=O)C(C)(c2ccccc2)S1 (stereo not drawn) | 4.59 µM (active) |  |
| O=C(O)Cc1ccc2oc(-c3ccc(NC(=O)/C=C/c4ccc(Br)cc4)c(F)c3)nc2c1 | inactive |  |
| Cc1cc(OCc2nnc(SC3CCCC3)n2-c2cccnc2)ccc1-c1ccc(S(C)(=O)=O)cc1 | 0.817 µM (active) |  |
| CCOCc1cc(OC)c(-c2ccc(C[C@H](NC(=O)c3c(F)cccc3F)C(=O)O)cc2)c(OC)c1 | inactive |  |
| CNCc1ccc(-c2cc(-c3nc(-c4ccc(S(=O)(=O)C(C)C)cc4)cnc3N)on2)cc1 | 183 nM (active) and 83.3 nM (active) |  |
| COc1cc2ncnc(Nc3cccc(O)c3)c2cc1OC | 2.9 µM (active) |  |
| CCOc1cc(N2CCC(O)CC2)ccc1Nc1ncc2c(n1)N(C1CCCC1)CCC(=O)N2C | 2.05 µM (active) |  |
| NCc1ccc(Nc2ncc(F)c(Nc3ccccc3)n2)cc1 | 3.25 µM (active) |  |
| CC(C)(C)OC(=O)N1CCC(OCc2nc(-c3ccncc3)no2)CC1 | inactive |  |
| Nc1nccn2c(C3CCC(C(=O)O)CC3)nc(-c3cc4cccc(Cl)c4[nH]3)c12 (stereo not drawn) | 1.29 µM (active) and 3.72 µM (active) |  |
| CCN1CCN(Cc2ccc(NC(=O)c3ccc(C)c(NC(=O)c4cncc(-c5cccs5)c4)c3)cc2C(F)(F)F)CC1 | 45.9 nM (active) and 166 nM (active) |  |
| c1ccc(N2CCN(CCc3nn[nH]n3)CC2)cc1 | inactive |  |
| CC(NC(=O)C(O)C(C)C)C(=O)NC1C(=O)N(C)CCc2ccccc21 (stereo not drawn) | inactive |  |
| Cc1cc(OCc2nc(-c3ccccc3Cl)cs2)ccc1OCC(=O)O | inactive |  |

| Compound | Potency | activity change, negative = viability loss |
| --- | --- | --- |
| C=CC(=O)Nc1cccc(Nc2nc(Nc3ccc(N4CCN(C(C)=O)CC4)cc3OC)ncc2C(F)(F)F)c1 | 3.65 µM (active) and 4.17 µM (active) |  |
| c1ccc(-c2csc(N3CCOCC3)n2)cc1 | inactive |  |
| CCCCOC(=O)NC(=O)C1c2ccccc2Oc2ccccc21 | inactive |  |
| C[C@@H]1CN(Cc2ncccn2)C[C@H]1c1nc2c(cnn2C2CCOCC2)c(=O)[nH]1 | inactive |  |
| Cc1ccc(S(=O)(=O)Cc2nc(-c3ccc(C(=O)NCc4cccnc4)cc3)oc2C)cc1 | 0.0132 µM (active) |  |
| CC(=O)SCC(=O)c1ccc(NS(=O)(=O)c2ccc(OCCCN(C)C)cc2)nc1 | 1.29 µM (active) |  |
| CC(C)C(CO)Nc1nc(Nc2ccc(C(=O)O)c(Cl)c2)c2ncn(C(C)C)c2n1 (stereo not drawn) | inactive |  |
| COc1ccc(-c2cnc(-c3cccc4c3-c3ccccc3C4=O)o2)cc1 | 0.0893 µM (active) |  |
| O=C(CN1C(=O)C2(CCCC2)NCC1c1cc(F)cc(F)c1)Nc1ccc2c(c1)CC1(C2)C(=O)Nc2ncccc21 (stereo not drawn) | inactive |  |
| Cc1ccc(NC(=O)Nc2cc(C(F)(F)F)ccc2F)cc1Nc1ccc2c(c1)NC(=O)/C2=C\c1ccc[nH]1 | 11.5 µM (active) and 16.6 µM (active) |  |
| O=C(O)c1cc(-c2c(-c3ccccc3)nn3ccccc23)n[nH]c1=O | inactive |  |
| COC(=O)CC1CC(c2ccc(O)cc2)=NO1 (stereo not drawn) | inactive |  |
| Cn1nnc(-c2ccc(-c3ccc(N4C[C@H](CO)OC4=O)cc3F)cn2)n1 | inactive |  |
| Cc1cc(C(=O)N2Cc3cnn(C)c3Nc3ccccc32)ccc1CNC(=O)N1CCC[C@H]1C(=S)N1CCCN(C)CC1 | inactive |  |
| O=C1CC2(CCCC2)[C@H](O)C(=O)N1CCCCN1CCN(c2ncccn2)CC1 | inactive |  |
| CCOCCn1nc(CC)c2nc(N3CCC(C(=O)O)CC3)nc(Nc3cc(C)ccn3)c21 | inactive |  |
| Cc1cccc(S(=O)(=O)N2CCC[C@@H]2CCN2CCC(C)CC2)c1 | inactive |  |
| COc1ncc2cc(C(=O)Nc3cc(C(=O)NCc4cccc(Cl)c4)ccc3Cl)c(=O)[nH]c2n1 | 6.51 µM (active) |  |
| CN(C)C(=O)NC1CCC(CCN2CCN(c3cccc(Cl)c3Cl)CC2)CC1 (stereo not drawn) |  | 3.61% [at 9.23 µM] |
